The whole screen tested about 69,000 compounds, of which about 8,600 (12%) showed an effect of 50% or more. Only a selection was taken, and strong results are over-represented in it overall.
Test system: Plasmodium berghei
Assay: Screen against P. berghei liver stage (PbLuc), transformed with Luciferase, at 10uM
Assay type: functional, HepG2
Conditions: tested at 10 uM

Compound	INHIBITION [%]
CC(=O)N1CCN(Cc2c(C)sc3ccccc23)CC(O)C1 (stereo unspecified)	35.4
CCc1noc(C(C)N(C)CC(=O)Nc2ccc(Br)cc2C)n1 (stereo unspecified)	74
CCc1c(C)nc2cc(-c3nccn3C)nn2c1N1CCCC(CO)C1 (stereo unspecified)	10.62
COCC(=O)N1CCCC1c1cccc(Cc2ccccc2F)n1 (stereo unspecified)	24.4
CN(C)S(=O)(=O)CCCN1CCc2c(ncn2C2CC2)C1	33.7
Cc1nnn2c1COCC(CNCc1nccs1)C2 (stereo unspecified)	-27.6
Cc1cnc(NC(=O)c2ccc(-n3ncc(C#N)c3N)cc2)s1	47.3
CCO[C@H]1CC[C@H]2[C@H]1OCCN2C(=O)c1nn(C)c2ccccc12	67.3
Cc1nnc2n1CCN(CCOc1cccc(C#N)c1)C2	44.1
CN(Cc1nc(Cc2cccc(C(F)(F)F)c2)no1)C1CCOCC1	22.1
CCOC1CCCN(C(=O)c2cnc3c(cnn3C3CCCC3)c2)C1 (stereo unspecified)	24
Cc1cc(N2CCCN(C(=O)Cc3csc(C)n3)CC2)ccn1	-13.2
CC1(C)CN(Cc2csc(CS(C)(=O)=O)n2)Cc2ccccc21	60.8
CCOC(=O)N1CCN(C(=O)CCn2cccc2)CC1	35
CC(=O)N1CCO[C@@H]2CN(S(=O)(=O)c3cccs3)CC[C@@H]2C1	21.6
Cc1ncnc2c1CCN(C(=O)CN(C)C)CC2	46.7
CN(Cc1nc2ccccc2o1)C1CCCN(c2cccnn2)C1 (stereo unspecified)	28.8
Cc1cnc(NC(=O)N2CCCC2)s1	-1.58
CCc1noc(CN2CCC(C(=O)Nc3cnn(CC)c3)CC2)n1	5.9
CNS(=O)(=O)Cc1ccc(CNC(=O)Nc2cn[nH]c2)cc1	27.9
CCc1cnc2c(c1Nc1ccc3c(c1)OCO3)c(=O)n(C)c(=O)n2C	4.35
c1ccc(CN2C[C@@H]3CC[C@H]2CN(Cc2nnc(C4CC4)o2)C3)cc1	45.4
Cc1cc(=O)c2ccccc2n1CC1CCCN(C)C1 (stereo unspecified)	-9.92
Cc1cc(NCCS(C)(=O)=O)nc2ccccc12	8.05

Compound	INHIBITION [%]
O=C(c1cccnc1)N1CCCC1c1nc(O)cc(-c2ccccn2)n1 (stereo unspecified)	36.7
N#Cc1cccc(OCCN2CCC(C(=O)N3CCOCC3)CC2)c1	55.4
COCCC(=O)N1CCN(CC2CC2)c2nc(C)ccc2C1	-7.24
c1cncc(CNc2cccc(OCCN3CCCCC3)c2)c1	68
CC(C)NC(=O)CN(C)CC(=O)Nc1ccnn1C(C)C1CC1 (stereo unspecified)	-164
CCOCc1nc(N2CCCC2)sc1C(=O)NCCC(=O)OCC	2.55
CN1CCN(c2cc(CNC(=O)c3cnccn3)ccn2)CC1	35.3
CN(c1ccncn1)C1CC2(CCN(C(=O)c3cncs3)C2)C1 (stereo unspecified)	32.3
c1cnc(N2CCO[C@H]3[C@H](OCC4CCOCC4)CC[C@@H]32)nc1	21.6
COc1cccc(NC(=O)CN(C(C)C)C2CC2)c1	20
COc1cc(N2CCN(Cc3ccc(C)o3)C(CCO)C2)nc(N)n1 (stereo unspecified)	35.2
COC(=O)CN1CC(c2nc(Cc3ccccc3)no2)C1	-14.6
CC(C)c1noc(CS(=O)(=O)Cc2nc(C(C)C)no2)n1	34.2
CC1=Nc2c(c(=O)[nH]n2C2CCCC2)C(c2ccc(C(=O)O)cc2)S1 (stereo unspecified)	26.65
COc1cn(CC(N)=O)c(CSc2nc(C)cc(C)n2)cc1=O	24
CCn1ncc2c1CCCC2NCc1cccc2c1OCCO2 (stereo unspecified)	18.6
COCCN1CCC2(CCN(CC3CC3)CC2)C1=O	8.85
O=C([C@H]1CCCO1)N1CCC2(CCCN(CCOc3ccccc3)C2)C1 (stereo partly specified)	12.4
CN1CCN(Cc2cn3c(n2)CN(C(=O)c2ccco2)CC3)CC1	17.4
COc1ccc(NCC2(O)CCNCC2)cc1OC	62.7
CCN(CC1CCOC1)C(=O)c1ccc(N(C)C)cc1F (stereo unspecified)	13.8
O=C1N(Cc2ccc(F)c(F)c2)CCCC1(O)CNCc1cccnc1 (stereo unspecified)	60.9
NC(=O)CS(=O)(=O)Cc1cc(Cl)c2c(c1)OCCCO2	-125
O=C(CCc1ccsc1)NCC1CCN(Cc2cccs2)CC1	14.6

Compound	INHIBITION [%]
N#Cc1cccc(NC(=O)N[C@H](CO)Cc2ccc(O)cc2)c1	60.9
Cc1ccc(S(=O)(=O)N2C[C@H](C3CC3)[C@@H](N)C2)cc1F	22.5
COC(=O)Cn1c(=O)[nH]c2cn(-c3ccc(F)cc3)c(=O)n21	31
CS(=O)(=O)NCc1nnc2n1CCN(Cc1ccncc1)C2	64.9
O=C(c1ccco1)N1CCC2(CCC(=O)N2Cc2ccncc2)CC1	8.74
CC(=O)NC1CCCN(C(=O)NCc2ccc(-n3cccn3)cc2)C1 (stereo unspecified)	0.914
CC(C)Nc1ncnc2c1CCN(C(=O)CCc1ccccc1)CC2	61.4
COc1ccc(Br)cc1SCCC(N)=O	16.1
COc1ccc(C2=NOC(C(=O)N3CCCc4ccccc43)C2)cc1 (stereo unspecified)	-20.6
CS(=O)(=O)N1CC[C@H]2OCC[C@@]2(C(=O)NCC2CC2)C1	42.1
Cn1ccnc1C(=O)N1CCC2(CCN2CC2CC2)C1 (stereo unspecified)	13.7
COc1cccc(CC(=O)N2CCc3ncnc(NCCO)c3CC2)c1	64
O=C(CC1CC1)N[C@@H]1CN(Cc2ccncc2)C[C@@H]2CCCO[C@@H]21	33.4
O=C1CCN(C(=O)NCCCc2ccc(Cl)cc2Cl)CCN1	-12.1
CCn1cc(CN2CCCN(C(=O)CCc3cnn(C)c3)CC2)cn1	15.5
CCNc1cc2c(nn1)CCN(C(=O)c1ccc(C(N)=O)cc1)C2	41.65
Cc1nc(CN2C[C@@H]3CCCO[C@@H]3[C@H](N(C)C(C)C)C2)cs1	66.8
CC(C)(C)c1cc(C(=O)N2CCOC(c3cnccn3)C2)[nH]n1 (stereo unspecified)	12.15
CCN1CCOCC2(CCCN(C(=O)c3ccncc3F)C2)C1 (stereo unspecified)	27.2
O=C(CCO)N[C@H]1CN(CC2CCC2)C[C@@H]1c1ccccc1	-13.1
COCCN1CCC2(CC1)CN(C(=O)c1cccs1)CCO2	-23.3
CS(=O)(=O)Cc1nc(CN2CC=C(c3ccccc3)CC2)cs1	27.6
CNS(=O)(=O)c1ccc(CNC(=O)NCC2CCOC2)cc1 (stereo unspecified)	21.9
c1csc(CN2CC(c3nc(-c4cnccn4)no3)C2)c1	-12.6

Compound	INHIBITION [%]
CC(NCc1cnc(C2CCC2)s1)c1ccc(-n2cccn2)cc1 (stereo unspecified)	59.4
Cc1ccc(CN[C@@H]2COC[C@H]2Cc2cc(C)no2)cc1	-22.6
CCOC1COC2(CCN(Cc3ccc(F)cc3)CC2)C1 (stereo unspecified)	-24.5
CN(CC(=O)N1CCCCC1c1nccs1)C1CC1 (stereo unspecified)	13.6
O=C1CC(NS(=O)(=O)NCc2ccccc2)CN1c1ccccc1Cl (stereo unspecified)	55
CCOCC1CN(C(=O)c2cscn2)Cc2nnn(CC3CC3)c21 (stereo unspecified)	13.6
COc1ccc(-c2cnc(CN3CCCC3Cn3cccn3)o2)cc1 (stereo unspecified)	-21.8
N#Cc1cccnc1OC1CCNCC1	5.58
COCC(=O)N1CCC(C)(c2cc(O)[nH]n2)CC1	23.9
O=C1CCCN1Cc1nnc2n1CCN(Cc1ccco1)CC2	-8.23
Cc1ccc(N2CC[C@@H]3[C@@H]2CCN3C(=O)Cc2ccsc2)nn1	55.7
CN(C(=O)Nc1ccncc1)C1CCN(c2ccc(Cl)cc2)CC1	83.1
COc1ccccc1N1CCN(C(=O)CSC(C)C)C(C)C1 (stereo unspecified)	17.6
CN(C)c1ccc(CN(CCCn2ccnc2)Cc2c[nH]cn2)cc1	80.2
Cc1nn(C)c(N(C)C)c1CNCc1cccc(Cn2cncn2)c1	-17.6
O=C(c1ccco1)N1CCC2(CCC(=O)N2Cc2cccc(F)c2)CC1	-4.27
CN(Cc1ccc2c(c1)OCO2)C(=O)Cn1cccnc1=O	44.1
COC1COC2(CCN(Cc3ccccc3Cl)CC2)C1 (stereo unspecified)	-40.3
CCCn1ccnc1-c1nccn1CCn1cnnc1	50.5
c1ccc(-c2nnc3n2CCN(Cc2ccc4c(c2)OCCO4)C3)cc1	33.7
CN(CCCOc1ccccc1)Cc1nccn1C	20.5
CCCOC(=O)N1CCCn2nc(C(=O)Nc3ccccc3)cc2C1	-34.4
CCC(c1nc(C(C)C)nn1-c1ccccn1)n1cccn1 (stereo unspecified)	38.8
CCc1noc(CN(C)CC(c2cccs2)N2CCOCC2)n1 (stereo unspecified)	60.5

Compound	INHIBITION [%]
Cc1ncsc1CN1CCn2nc(CCC(=O)N3CCCC3)cc2C1	14.9
O=C(c1cc(Cl)c[nH]1)N(CCCO)Cc1cccnc1	39
CNC(=O)CN1CCOCC2(CCCN(CCc3ccccc3)C2)C1 (stereo unspecified)	43.2
CC(C)NC(=O)c1ccc2nnc(C3CN(C)CCN3C)n2c1 (stereo unspecified)	-37.9
c1ccc(-n2ccc(CN3CCCCC3Cn3cncn3)n2)cc1 (stereo unspecified)	-10.1
Cc1cnc(N2CCC3(CCCCN3C)C2)nc1 (stereo unspecified)	-38.1
Cn1cc(CN2CC[C@@H]3[C@@H]2CCN3Cc2ccc3c(c2)OCO3)cn1	60.5
CCc1ccc(C(=O)N2CCCC(n3cncn3)C2)o1 (stereo unspecified)	45.1
Cc1ccc(C(=O)CN2C(=O)c3ccccc3CS2(=O)=O)c(C)c1	65.3
CCOc1ccc(C(=O)NC2CCN(c3ncccn3)CC2)cc1C	34.2
CN1[C@@H](c2ccccc2)[C@@H](C(=O)NCC2CCOCC2)C[C@@]1(C)C(=O)O	41.5
CC(=O)N1Cc2ccccc2C[C@H]1C(=O)N(C)Cc1ccccn1	40.7
CSc1nsc(SCC(=O)c2cc3c(cc2Cl)NC(=O)C3)n1	18.4
Cc1cc2c(N3CCC(N(C)CCc4cnn(C)c4)CC3)ncnc2s1	51.2
COc1c(Cl)cccc1NCc1csc(C)n1	-1.37
CN(Cc1ccccc1)CC(C)(C)NC(=O)c1cnns1	25.3
COC1COC2(CCN(C(=O)c3cscn3)CC2)C1 (stereo unspecified)	53.9
CSc1ccccc1NC(=O)N1C[C@@H](N(C)C)[C@H](c2ccc(C)cc2)C1	-5.38
COCCN1C(=O)CCC12CCC(NCc1cccnc1OC)CC2 (stereo unspecified)	34.6
COc1cccc(-c2cc(C(=O)NCCCC(F)(F)F)[nH]n2)c1	-16

— ChEMBL document CHEMBL4513216, “Probing the Open Global Health Chemical Diversity Library for Multistage-Active Starting Points for Next-Generation Antimalarials” (ACS Infect Dis, 2020)
